Measurements reported in PubChem BioAssay (NCI).
This is part of a sample that, as a whole, favours compounds with a hit. Of some 83,000 tested, about 20% had one in any assay.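 96-well plates, one dose, 48 hours. Percent growth reported; active if below 10.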 Values without a mark were called inactive. The source made the active and inactive calls.

How the values were obtained:
Assay in all cases: NCI-60 one-dose screen, 48 h (100 = growth as untreated, 0 = no growth, -100 = all killed)
Conditions in all cases: 10 µM unless noted
[1] = system: DU-145 prostate
[2] = system: K-562 leukemia
[3] = system: MALME-3M melanoma
[4] = system: MDA-MB-231 breast
[5] = system: RXF 393 renal
[6] = system: SF-268 CNS
[7] = system: SF-295 CNS
[8] = system: SF-539 CNS
[9] = system: UACC-257 melanoma
[10] = system: M14 melanoma
[11] = system: HCT-15 colon
[12] = system: HT29 colon
[13] = system: SNB-75 CNS
[14] = system: SNB-19 CNS
[15] = system: U251 CNS
[16] = system: PC-3 prostate
[17] = system: SK-MEL-5 melanoma
[18] = system: UACC-62 melanoma
[19] = system: LOX IMVI melanoma
[20] = system: SK-MEL-28 melanoma

SMILES	growth [1] [%]	growth [2]	growth [3]	growth [4]	growth [5]	growth [6] [%]	growth [7] [%]	growth [8]	growth [9] [%]	growth [10]	growth [11]	growth [12]	growth [13]	growth [14] [%]	growth [15] [%]	growth [16] [%]	growth [17]	growth [18]	growth [19]	growth [20] [%]
Cc1ccc(-c2cc(-c3ccc(C)cc3)nc(N3CCN(CCNc4ccnc5cc(Cl)ccc45)CC3)n2)cc1	21.5	27.7%	-45.9% (active)	18.6%	-14.5% (active)	28.2	94.9	7.85% (active)	40.8	-2.46% (active)	42.1%	11.9%	-21.1% (active)	38.7	35.7	44.6	38.5%	12.2%	6.97% (active)	14.6
N#CCCc1c[nH]c2ccccc12	107	85.4%	98.9%	97.1%	107%	91	98.3	95.9%	90.9	94.7%	104%	91.1%	76.4%	105	91.3	78.6	92.1%	98.6%	90.5%	106
Cn1cc(-c2noc(C(=O)c3cn(C)c4ncc(Br)cc34)n2)c2ccccc21	100	102%	80.5%	79.1%	104%	94.6	101	87.1%	96.7	99.4%	97.7%	105%	77.9%	96.6	93.8	92.3	95.6%	89.3%	96.8%	101
Cc1ccc2c(c1)C(C)Cc1c(Cl)ncnc1N2C (stereo not given)	79.8	30.9%	14.6%	-31.9% (active)	4.04% (active)	22.6	18.4	29%	20.1	15.1%	8.93% (active)	-8.76% (active)	50.3%	30.4	17.9	14.1	-86.7% (active)	7.38% (active)	-58.1% (active)	27.1
CCOC(CNC(=O)c1cccc([N+](=O)[O-])c1)OCC	100	94%	96.8%	92.9%	65.7%	93.6	91.2	96.9%	83.2	98.7%	99.7%	111%	82.6%	103	97.6	102	89.2%	88%	89.1%	106
O=C1NC(=O)C(Cc2ccccc2)(Cc2ccccc2)N1	111	108%	109%	98.4%	117%	95.1	94.2	102%	105	93.9%	102%	94.1%	85.2%	95.2	101	83.2	94.3%	97%	89.4%	119
COC(=O)[C@@H](NC(=O)NC(=O)NC(=O)CI)C(C)C	106	15.2%	-46.4% (active)	72.5%	83.3%	95.8	95.3	92.7%	87.1	85.8%	37%	60.2%	102%	94.5	100	85.5	85.2%	83.1%	-77.4% (active)	91.7
O=C1/C(=C/c2cccc(OCc3ccccc3)c2)Oc2cc(OCCN3CCCCC3)ccc21	88.1	-37.8% (active)	58.3%	71%	68.6%	81	95.5	68.1%	94.5	88.6%	-37% (active)	21%	76%	83.9	61.1	47.1	78.6%	77.8%	32.1%	76.6
